± gives the standard deviation of the averaged measurements. Whole data set: some 33,000 sequences, median “E-score (rank enrichment, -0.5 to 0.5)” near -0.0028, cut for the highest 2% near 0.23. For the sample, the highest values were picked, then their nearest neighbours and some sequences at random.
system: 2Sb-muMax20 (muMax20 with two 1,3-bis(methyl)benzene Cys staples, A13C/A17C and Q88C/A92C, C-terminal Lys); experiment: PBM 8-mer E-score (E-score (rank enrichment, -0.5 to 0.5)); higher = stronger preferential binding
Experimental: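 Protein binding microarray (universal PBM chip covering all 10-mers in fixed probe flanks) with chemically synthesized human Max(13-93) bHLH-LZ analogs (not full-length Max) bearing noncanonical residues (hArg, Tha, Aib, Nle at 65) and aromatic Cys staples. Read-out per 8-mer (and its reverse complement): E-score (rank-based enrichment, -0.5 to 0.5) and Z-score of median probe intensity.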

Point of comparison: AACATATG, “PBM 8-mer E-score” value 0.182 ± 0.013. Against it:
- CAGTCCGC — lower, -0.188 ± 0.055
- AGGTGCGG — lower, 0.0251 ± 0.022
- ATTTTATA — within error, 0.206 ± 0.038
- AATTTATG — within error, 0.238 ± 0.043
- AATTTATA — higher, 0.248 ± 0.02
- AATTTATC — within error, 0.18 ± 0.013
- ATTTTATG — lower, 0.0605 ± 0.031
- CATTTATA — lower, 0.137 ± 0.013
- CAGTAAGC — lower, 0.00962 ± 0.05
- AAAAAACC — lower, 0.143 ± 0.026
- GGCTCCGA — lower, -0.22 ± 0.014
- AAGGCAAT — lower, 0.0342 ± 0.0041
- ACAATTAC — within error, 0.194 ± 0.031
- ATAATTTG — lower, 0.132 ± 0.036
- CCAATTGA — higher, 0.252 ± 0.0093
- GTAATTTA — lower, 0.0825 ± 0.086
- CCAATTAA — within error, 0.159 ± 0.045
- ACAATTGA — within error, 0.194 ± 0.031
- CCAATTAC — higher, 0.238 ± 0.015
- CTAATTGA — lower, 0.053 ± 0.057
- GTAATTGA — lower, 0.0929 ± 0.019
- ATAATTTA — higher, 0.235 ± 0.015
- ATAATTGA — higher, 0.258 ± 0.029
- TCAATTGA — lower, 0.1 ± 0.058
- CCGAGAGC — lower, -0.304 ± 0.02
- TCTCCGCA — lower, -0.148 ± 0.043
- CATGTTCG — lower, 0.00518 ± 0.06
- CAGCTGAA — lower, -0.0746 ± 0.0082
- AAAATGAC — lower, 0.134 ± 0.0081
- CCCCTAAA — lower, 0.0345 ± 0.052
- CAGGCAAG — lower, -0.0204 ± 0.051
- CAGTGAAG — lower, -0.0862 ± 0.073
- AATGAGAA — lower, -0.0163 ± 0.03
- GCGAACCA — lower, -0.037 ± 0.021
- ACAGATTC — lower, 0.111 ± 0.028
- GCGTGGTA — lower, 0.0782 ± 0.019
- CTCTACTA — within error, 0.168 ± 0.024
- ATGCCATA — higher, 0.246 ± 0.022
- ATGCCATC — lower, 0.134 ± 0.0047
- ATGCCATG — lower, 0.026 ± 0.072
- AAACAGAT — lower, -0.0777 ± 0.083
- GTTTGAGA — lower, -0.0465 ± 0.092
- CAACAGAC — lower, 0.0401 ± 0.00088
- CACATATA — within error, 0.21 ± 0.068
- AACATATT — higher, 0.2329 ± 0.0015
- AACATATC — lower, 0.124 ± 0.0061
- GACATATA — lower, 0.0756 ± 0.061
- AACATATA — higher, 0.237 ± 0.031
- ATCGTTAG — lower, -0.0184 ± 0.067
- GTAGACAC — lower, 0.0487 ± 0.053
- ATTACAAC — lower, 0.1 ± 0.033
- AATAGGGA — higher, 0.23 ± 0.0053
- TATAGGGA — lower, -0.0259 ± 0.048
- GATAGGGA — lower, -0.111 ± 0.072
- ATCAAACG — lower, -0.0315 ± 0.075
- TGGTATAA — higher, 0.239 ± 0.0046
- GGGTACAA — lower, 0.0409 ± 0.026
- CGGTATAA — within error, 0.127 ± 0.043
- AGGTATAA — lower, 0.147 ± 0.0065
- GTGTACAA — within error, 0.216 ± 0.039
- TTGTACAA — higher, 0.29 ± 0.033
- CTGTACAA — lower, 0.0289 ± 0.12
- AGGTACAA — lower, 0.0983 ± 0.038
- TGGTACAA — higher, 0.265 ± 0.021
- CGTTAACC — lower, 0.0325 ± 0.077
- CTCGCCAG — lower, -0.193 ± 0.077
- CACGAATA — lower, 0.0625 ± 0.022
- CCGTATGA — lower, -0.0951 ± 0.073
- AAAGCATG — within error, 0.181 ± 0.039
- ACCGGGAT — lower, -0.253 ± 0.025
- AATCCCCC — lower, -0.219 ± 0.0031
- CATCCCCA — within error, 0.141 ± 0.047
- AATCCCCG — lower, 0.0673 ± 0.076
- AATCCCAT — within error, 0.185 ± 0.057
- AATCCCCT — higher, 0.2795 ± 0.0021
- GATCCCCA — within error, 0.153 ± 0.12
- TATCCCCA — higher, 0.282 ± 0.018
- AATCCCAA — within error, 0.158 ± 0.025
- AATCCCCA — higher, 0.258 ± 0.01
- ATCGCTAC — lower, -0.0426 ± 0.015
- CCCGACAC — lower, -0.0833 ± 0.071
- AATGAGGC — lower, 0.0433 ± 0.059
- GAAAGGAA — lower, 0.00148 ± 0.06
- CATTCATA — higher, 0.264 ± 0.046
- CATTCATC — lower, 0.0987 ± 0.029
- GATTCATA — within error, 0.178 ± 0.02
- CGAGAGCA — lower, -0.0422 ± 0.048
- ACGAAGAT — lower, 0.0215 ± 0.059
- TCGAAGAA — lower, 0.0801 ± 0.041
- ACGAAGAA — higher, 0.2404 ± 0.0017
- AGATGCGC — lower, 0.0628 ± 0.014
- CCGAATTA — lower, -0.0865 ± 0.076
- GTCGGGCA — lower, -0.103 ± 0.025
- GATGAATA — within error, 0.246 ± 0.059
- TATGAATA — within error, 0.211 ± 0.052
- GATGAATC — lower, 0.06 ± 0.071
- TACATCGA — lower, 0.106 ± 0.022
- AAGTGTCC — lower, 0.0439 ± 0.046
- AAAATCTA — lower, 0.00391 ± 0.078
- AAACGACC — lower, 0.115 ± 0.032
- AAACGACG — lower, 0.0001 ± 0.01
- AAACGACT — higher, 0.24 ± 0.023
- TAAGTTCA — lower, -0.0564 ± 0.0074
- TACACATA — higher, 0.268 ± 0.019
- CACATAAA — lower, 0.0814 ± 0.0052
- GACATACA — higher, 0.235 ± 0.0046
- TACATAAA — higher, 0.242 ± 0.046
- AACATACT — lower, 0.1 ± 0.032
- GACACATA — lower, 0.0252 ± 0.086
- GACATACC — lower, -0.168 ± 0.044
- AACATAAA — lower, 0.145 ± 0.0096
- CACACATA — lower, 0.00584 ± 0.1
- GACATAGA — lower, -0.0561 ± 0.027
- AACATACG — higher, 0.273 ± 0.019
- CACATACG — lower, 0.0173 ± 0.041
- CGTGGGAC — lower, 0.0245 ± 0.068
- CATTGGAC — lower, -0.164 ± 0.097
- ACTGAGAA — lower, -0.135 ± 0.097
- ACATGAAA — lower, 0.0717 ± 0.024
- CAGGAGAA — lower, 0.107 ± 0.037
- AGCAGCGA — lower, -0.182 ± 0.0055
- AGTGTTGG — lower, 0.043 ± 0.048
- GCGAGACA — lower, -0.0901 ± 0.089
- AGAATTGA — lower, -0.00649 ± 0.005
- CCGGTGGA — lower, -0.167 ± 0.015
- ATAAGACC — within error, 0.114 ± 0.078
- AAGGTATT — lower, 0.0792 ± 0.027
- ATAGGAGG — lower, -0.0435 ± 0.015
- GGTGTCCA — lower, 0.00348 ± 0.039
- ACTTACCC — within error, 0.166 ± 0.053
- AACATACA — within error, 0.153 ± 0.061
- TACATACA — higher, 0.235 ± 0.031
- CACATACA — lower, 0.0172 ± 0.022
- TCCTGCGA — lower, -0.0443 ± 0.016
- AATAAATT — higher, 0.271 ± 0.019
- TATAAATA — lower, 0.133 ± 0.019
- AATAAATA — lower, 0.0902 ± 0.023
- AATAAAAA — within error, 0.187 ± 0.046
- AATAAATG — higher, 0.226 ± 0.0099
- AATAAAAG — within error, 0.241 ± 0.065
- CATAAATA — higher, 0.293 ± 0.029
- AATAAAAT — lower, 0.0858 ± 0.023
- ATTAAATA — within error, 0.208 ± 0.023
- CTTAAATA — lower, 0.056 ± 0.014
- CATAAAAG — lower, 0.00379 ± 0.14
- GTTAAATA — higher, 0.23 ± 0.023
- ATGTAAGA — lower, 0.104 ± 0.011
- ACTCTTTC — lower, 0.0291 ± 0.035
- CTTTATCC — lower, 0.0138 ± 0.00086
- CGCAAACG — lower, -0.0619 ± 0.011
- CAAAATAG — within error, 0.0583 ± 0.12
- CGACATTC — lower, -0.0236 ± 0.057
- TCGCAGCA — lower, -0.185 ± 0.015
- CCTTACAA — lower, -0.0496 ± 0.00098
- TAACCGTA — within error, 0.179 ± 0.033
- ATGAAGGA — lower, 0.0372 ± 0.02
- CAGATGGG — lower, -0.06 ± 0.043
- ACGCCACA — lower, 0.113 ± 0.019
- TCACTGAA — lower, 0.0386 ± 0.03
- ACAATCGG — lower, -0.076 ± 0.075
- AACGACAT — within error, 0.126 ± 0.076
- AGTGCTGC — lower, -0.166 ± 0.021
- CCACCCCG — lower, 0.0359 ± 0.026
- GCACCCCC — lower, -0.265 ± 0.028
- GCACCCCA — higher, 0.24 ± 0.031
- TCACCCGA — lower, -0.0977 ± 0.0029
- CCACCCCA — within error, 0.275 ± 0.1
- TCACCCAA — within error, 0.154 ± 0.032
- ACACCCCA — within error, 0.224 ± 0.036
- TCACCCCA — higher, 0.368 ± 0.011
- CCACCCCC — lower, -0.0738 ± 0.041
